Potency and outcome data for eleven compounds are collected here from PubChem BioAssay (Tox21).

The structures appear in SMILES notation. “And” between values parts separate entries of the source, which are not always exact repeats. Identical values can stand only once. Results filed as inconclusive are left out. Some structures have more than one record in an assay (separate samples or runs), and their calls can disagree. The source made the active and inactive calls. Unless noted, calls follow the shape of the dose curve; as a rule, active = well fitted curve in the direction sought with a large enough effect in the repeat runs; inconclusive = weak or mixed curves; inactive = no such curve, though single readings can be large; an effect the other way counts as inactive or inconclusive.

Experiment [1] is described as follows: qHTS assay to identify small molecule antagonists of the constitutive androstane receptor (CAR) signaling pathway - cell viability counter screen (AID 1224837). Also: series mostly up to about 92 µM; nearly all actives have a fitted effect of over 45% in size. The method, boiled down: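 HepG2 cells stably expressing hCAR and a CYP2B6-2.2kb reporter were plated and pre-incubated 4 hr at 37 C/5% CO2, then given compounds at 15 concentrations plus 50 nM CITCO (final). After 23 hr, viability was read by CellTiter-Fluor fluorescence.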
(qHTS replaces the single test concentration by a dilution series.)

Experiment [2] deals with Nuclear receptor subfamily 1 group I member 3 (Homo sapiens) (UniProt Q14994). The experiment in a line: qHTS assay to identify small molecule antagonists of the constitutive androstane receptor (CAR) signaling pathway (AID 1224838). Also: nearly all actives have a fitted effect of over 40% in size. Also: potency is read from the fitted curve at half-maximal effect. The method, boiled down: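 HepG2 cells stably co-transfected with hCAR and a CYP2B6-2.2kb luciferase reporter were seeded 4 h before compound addition at 15 concentrations. Cells were stimulated with 50 nM CITCO (final) for 24 h at 37 C; luciferase luminescence was then read.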
Chain of Nuclear receptor subfamily 1 group I member 3 (Homo sapiens) (Q14994 whole entry, looked up): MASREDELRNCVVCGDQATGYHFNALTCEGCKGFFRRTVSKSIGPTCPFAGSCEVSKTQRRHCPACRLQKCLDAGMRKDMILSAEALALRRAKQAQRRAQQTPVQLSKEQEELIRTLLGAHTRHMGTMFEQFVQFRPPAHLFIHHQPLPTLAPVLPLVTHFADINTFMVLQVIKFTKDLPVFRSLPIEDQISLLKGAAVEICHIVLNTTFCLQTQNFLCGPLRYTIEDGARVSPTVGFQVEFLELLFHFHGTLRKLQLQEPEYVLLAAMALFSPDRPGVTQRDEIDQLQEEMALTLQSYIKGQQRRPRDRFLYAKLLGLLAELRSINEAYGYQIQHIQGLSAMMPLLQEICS

Experiment [3] shares this target. The experiment in a line: qHTS assay to identify small molecule agonists of the constitutive androstane receptor (CAR) signaling pathway (AID 1224839). Also: nearly all actives have a fitted effect of over 15% in size. Also: potency is read from the fitted curve at half-maximal effect. As to activation: series mostly up to about 92 µM. A digest of the protocol: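 Using human hepatoma HepG2 cells engineered with hCAR and a CYP2B6-2.2kb reporter, 15-concentration compound series were incubated 24 h alongside PK11195 at 0.75 uM final, with luminescence quantified afterwards.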

Experiment [4] can be described thus: qHTS assay to identify small molecule antagonists of the estrogen related receptor signaling pathway with the pleiotropic PPARgamma coactivator (PGC) from Tox21 10K library - cell viability counter screen (AID 1224840; active = well fitted cell-killing curve with a large enough effect in the repeat runs, not every such curve was filed as active; also: nearly all actives have a fitted effect of over 40% in size; also: potency is read from the fitted curve at half-maximal effect). The method, boiled down:
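PGC/ERR cells were seeded at 2,000 cells/well and left 6 hours at 37 C/5% CO2 before pin-tool addition of compounds in DMSO. After 17.5 hours at 37 C, CellTiter-Fluor was added and fluorescence read 30 minutes later.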

The nature of experiment [5]: qHTS assay to identify small molecule agonists of the hypoxia (HIF-1) signaling pathway - cell viability counter screen (AID 1224844; calls by dose curve; also: nearly all actives have a fitted effect of over 50% in size; also: potency is read from the fitted curve at half-maximal effect). The method, boiled down: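 HRE-bla ME-180 cells in medium with 0.5% dialyzed FBS were preincubated 5 hrs at 37C, exposed to compounds for 17 hrs, then viability was read as CellTiter-Glo luminescence after 30 min at room temperature, in the reporter wells.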

The nature of experiment [6]: qHTS assay to identify small molecule agonists of H2AX (AID 1224845; active = well fitted activation curve with a large enough effect in the signal ratio in the repeat runs, not every such curve was filed as active; the % refers to the signal ratio; also: potency is read from the fitted curve at half-maximal effect). A digest of the protocol:
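Phospho-H2AX Ser139 measured by HTRF (ex 320 nm; em 665 and 620 nm) after 24 hr antibody incubation. Compounds, 15 concentrations, 0.76% DMSO, were applied to CHO-K1 cells for 3hr at 37C before lysis.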

Experiment [7] in a line: qHTS assay to identify small molecule agonists of the hypoxia (HIF-1) signaling pathway (AID 1224846; active = well fitted activation curve with a large enough effect in the signal ratio in the repeat runs, not every such curve was filed as active; the % refers to the signal ratio). The method, boiled down: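 HRE-bla ME-180 cells (beta-lactamase reporter under hypoxia response element) were plated at 2,000 cells/well in medium with 0.5% dialyzed FBS, rested 5 hrs, then given compounds in DMSO for 17 hrs at 37C, 5% CO2. Reporter induction was read with CCF4-AM FRET substrate.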

The nature of experiment [8]: qHTS RealTime-Glo MT Cell Viability Assay in HepG2 cells - 24 hour (AID 1224867). Also: nearly all actives have a fitted effect of over 50% in size. A digest of the protocol:
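Viability was tracked continuously by NanoLuc luminescence from prosubstrate reduced by living HepG2 cells, at successive time points over 40 h of compound exposure. Cells with reagent were preincubated 5 h at 37 °C before compound addition.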

Experiment [9] is described as follows: qHTS RealTime-Glo MT Cell Viability Assay in HEK293 cells - 32 hour (AID 1224868). Also: nearly all actives have a fitted effect of over 50% in size. Also: potency is read from the fitted curve at half-maximal effect. A digest of the protocol: (§1)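 Viability tracked continuously by luminescence as live cells reduce a prosubstrate for NanoLuc; HEK293 cells preincubated 5 h, compound-treated at 37 C, and read at 0, 8, 16, 24, 32 and 40 h.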
Experiment [10] in a line: A CellTox Green Cytotoxicity Assay to monitor cytotoxicity in HEK293 cells - 0 hour (AID 1224869). Also: nearly all actives have a fitted effect of over 50% in size. A digest of the protocol: (§2)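 HEK293 cells premixed with CellTox Green dye were seeded at 600 cells/well and left 5 h at 37 C/5% CO2 before pin transfer of 23 nL compound in DMSO. Fluorescence from dye bound to dead-cell DNA was read during 40 h treatment.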
Experiment [11] can be described thus: qHTS RealTime-Glo MT Cell Viability Assay in HepG2 cells - 40 hour (AID 1224870). Also: nearly all actives have a fitted effect of over 50% in size. The method, boiled down:
(§3)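 Real-time viability: cells seeded at 600 per well together with NanoLuc and cell-permeant prosubstrate, compounds added after 5 h incubation. Luminescence tracked at 0, 8, 16, 24, 32 and 40 h of exposure.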

Experiment [12] can be described thus: A CellTox Green Cytotoxicity Assay to monitor cytotoxicity in HEK293 cells - 40 hour (AID 1224871). Also: nearly all actives have a fitted effect of over 45% in size. Also: potency is read from the fitted curve at half-maximal effect. A digest of the protocol: as §2
Experiment [13] is described as follows: qHTS RealTime-Glo MT Cell Viability Assay in HEK293 cells - 16 hour (AID 1224872). The method, boiled down: as §1
Experiment [14] can be described thus: qHTS assay to identify small molecule agonists of H2AX - cell viability counter screen (AID 1224847; calls by dose curve;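 also: wild-type CHO-K1 cells; top concentration of the series differs between compounds; nearly all actives have a fitted effect of over 30% in size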). A digest of the protocol: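 After overnight plating of 1000 CHO-K1 cells per well, a 15-concentration compound series was applied for 3 hr at 37C. Luminescence from CellTiter-Glo, read following 30 min at room temperature, reflected cell viability.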
The nature of experiment [15]: qHTS RealTime-Glo MT Cell Viability Assay in HepG2 cells - 8 hour (AID 1224873). Also: nearly all actives have a fitted effect of over 55% in size. A digest of the protocol: as §3
Experiment [16] has as its target Thyrotropin receptor (Homo sapiens) (UniProt P16473). The experiment in a line: qHTS assay to identify small molecule agonists of the thyroid stimulating hormone receptor (TSHR) signaling pathway (AID 1224843; calls by dose curve; also: nearly all actives have a fitted effect of over 45% in size). The method, boiled down: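 HEK293 cells stably bearing the thyrotropin receptor were plated at 800 cells/well and challenged with compound (30 min, RT). Accumulated cAMP was quantified via cAMP-d2 competing for cryptate-tagged antibody.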

Experiment [17] in a line: qHTS assay to identify small molecule antagonists of the estrogen related receptor signaling pathway with the pleiotropic PPARgamma coactivator (PGC) from Tox21 10K library (AID 1224841; call rule not given here). The method, boiled down:
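PGC/ERR reporter cells were seeded at 2,000 cells/well and held 6 hours at 37 C/5% CO2 before pin-tool addition of compounds in DMSO. After 18 hours at 37 C, One-Glo was added and luminescence read after 30 minutes at room temperature.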

The nature of experiment [18]: qHTS assay to identify small molecule agonists of the estrogen related receptor signaling pathway with the pleiotropic PPARgamma coactivator (PGC) from Tox21 10K library (AID 1224842). Also: nearly all actives have a fitted effect of over 15% in size. The method, boiled down: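 Luminescence from One-Glo (30 min, room temperature) measured after PGC/ERR cells had 18 h at 37 C with pinned compound (23 nL in DMSO). Cells had been seeded at 2,000 per well and pre-incubated 6 h.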

Experiment [19] in a line: qHTS assay to identify small molecule antagonists of the estrogen related receptor (ERR) signaling pathway from Tox21 library (AID 1224848). Also: nearly all actives have a fitted effect of over 50% in size. A digest of the protocol:
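Reading was by luminescence 30 min after ONE-Glo addition. Before that, ERR cells at 2,000 per well had rested 6 h at 37 C/5% CO2 and then received pin-tooled compounds in DMSO for 18 h at 37 C.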

Chain of Thyrotropin receptor (Homo sapiens) (P16473 whole entry, looked up): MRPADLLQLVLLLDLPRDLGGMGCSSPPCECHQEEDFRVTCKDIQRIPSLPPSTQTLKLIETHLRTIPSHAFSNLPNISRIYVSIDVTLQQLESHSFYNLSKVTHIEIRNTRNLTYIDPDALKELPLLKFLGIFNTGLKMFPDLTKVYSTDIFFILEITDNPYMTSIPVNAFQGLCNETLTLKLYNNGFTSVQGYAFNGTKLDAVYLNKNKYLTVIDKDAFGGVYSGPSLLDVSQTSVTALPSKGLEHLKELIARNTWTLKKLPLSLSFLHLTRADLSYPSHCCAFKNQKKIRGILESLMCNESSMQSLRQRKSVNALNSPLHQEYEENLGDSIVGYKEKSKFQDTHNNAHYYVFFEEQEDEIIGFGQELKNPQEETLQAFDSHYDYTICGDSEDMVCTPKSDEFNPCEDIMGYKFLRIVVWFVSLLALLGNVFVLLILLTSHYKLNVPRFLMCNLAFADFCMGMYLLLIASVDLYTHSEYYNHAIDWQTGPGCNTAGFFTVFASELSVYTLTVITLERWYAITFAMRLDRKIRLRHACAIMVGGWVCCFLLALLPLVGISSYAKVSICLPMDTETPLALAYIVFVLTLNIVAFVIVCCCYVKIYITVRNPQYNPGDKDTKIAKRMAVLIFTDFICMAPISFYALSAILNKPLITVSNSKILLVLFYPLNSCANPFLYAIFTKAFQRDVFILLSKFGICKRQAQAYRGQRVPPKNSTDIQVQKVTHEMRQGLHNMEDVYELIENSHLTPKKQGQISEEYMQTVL

Take `CN(C)N=O`: the Potency result in experiment [1], in [2], in [3], in experiment [4], in experiment [5] and in experiment [6] was “inactive” in each case. Moreover, the Potency result in [9], in experiment [10] and in [12] was “inactive” each time. Further, the outcome in [7], in [8], in [11] and in [13] was inactive.

`CC(NC(C)(C)C)C(=O)c1cccc(Cl)c1` (stereo not drawn): the Potency result in experiment [1], in experiment [4], in [5], in [6], in experiment [14] and in experiment [9] was “inactive” in each case. The Potency entry in experiment [10] and in [12] was “inactive” each time. In addition, the compound was called inactive in experiment [8], in [13] and in experiment [15].

`CCC[N+](=O)[O-]`: the Potency was 8.48 µM (active) and inactive in experiment [2]; 37.9 µM (active) and inactive in experiment [4]; 4.81 µM (active) and inactive in [5]; 38.2 µM (active) and inactive in [12]. The Potency result in [3], in [16], in [14], in experiment [9] and in [10] was “inactive” in each case. The outcome in experiment [7], in experiment [8], in [13] and in [15] was inactive.

Turning to `CC1C=[C-]C=C1.[C-]#[O+].[C-]#[O+].[C-]#[O+].[Mn]`, the Potency result in [1], in experiment [2], in [4], in experiment [16], in [5] and in [14] was “inactive” in each case. Moreover, the Potency result in experiment [9], in [10] and in experiment [12] was “inactive” each time. The call in experiment [7], in [8], in [13] and in experiment [15] was inactive.

For `Nc1c(Cl)c(Cl)nc(C(=O)O)c1Cl`, the Potency result in [1], in experiment [4], in experiment [16], in experiment [5], in experiment [6] and in experiment [9] was “inactive” each time. Further, the Potency result in experiment [10] and in [12] was “inactive” throughout. For the same compound, the compound was called inactive in [7], in [8], in experiment [13] and in experiment [15].

Regarding `CC1OC(C)OC(C)O1` (stereo not drawn), the Potency entry in experiment [1], in [4], in [17], in experiment [5], in experiment [14] and in [19] was “inactive” in each case. In addition, the Potency result in experiment [9], in experiment [10] and in experiment [12] was “inactive” throughout. The compound was called inactive in experiment [18], in [7], in experiment [8], in [11] and in experiment [13].

As for `CCCC1COC(Cn2cncn2)(c2ccc(Cl)cc2Cl)O1` (stereo not drawn), the Potency result in [2], in [16], in experiment [5], in experiment [6] and in experiment [10] was “inactive” in each case. For the same compound, the Potency is 62.3 µM (active) and 61.1 µM (active) in experiment [3]; 61.1 µM (active) in [4]; 22.3 µM (active) and 24.5 µM (active) in experiment [9]. The outcome in [7], in experiment [8], in [11] and in [15] was inactive.

Take `O=[N+]([O-])c1ccccc1`: the Potency entry in experiment [1], in experiment [4], in experiment [17], in [16], in [5] and in experiment [6] was “inactive” throughout. Besides, the Potency entry in experiment [14], in experiment [19], in experiment [9], in experiment [10] and in experiment [12] was “inactive” throughout. In addition, the compound was classed as inactive in experiment [18], in experiment [7], in [8] and in [13].

As for `OC(O)C(Cl)(Cl)Cl`, the Potency result in experiment [1], in [4], in [17], in experiment [16], in experiment [5] and in experiment [14] was “inactive” in each case. Further, the Potency result in experiment [19], in [9], in experiment [10] and in [12] was “inactive” throughout. Also, the result in experiment [18], in experiment [7], in experiment [8], in experiment [11], in experiment [13] and in experiment [15] was inactive.

As to `C#CCN(C)[C@H](C)Cc1ccccc1`, the Potency entry in [1], in [4], in experiment [16], in [5], in experiment [9] and in experiment [10] was “inactive” in each case. In addition, in [12], the Potency entry was “inactive”. In addition, the compound was classed as inactive in experiment [8], in [11], in [13] and in experiment [15].

As for `O=NN1CCCC1`, the Potency in experiment [2] was 28.6 µM (active) and inactive; in experiment [5] it was 11.5 µM (active) and inactive; in experiment [6] it was 16.7 µM (active) and inactive. For the same compound, the Potency result in experiment [3], in experiment [4], in [16], in experiment [9], in experiment [10] and in experiment [12] was “inactive” throughout. The outcome in experiment [7], in experiment [8], in experiment [11] and in [13] was inactive.
